For nine compounds, z-score and composite z-score results are on record in PubChem BioAssay.

Active and inactive are the calls of the source. Unless noted, no rule for the calls is given here.

Assay [1] is described as follows: resazurin metabolic signal in HepG2 cells – cell-based, resazurin fluorescence, 24 h, PK04 Diversity Set, profiling panel (AID 1172). The following applies: HepG2 viability, higher = more signal.
Assay [2] is described as follows: budding yeast growth changes without added modifier – OD600, strain BY4716, 24 h, basal condition, primary screen (AID 1173). The following applies: S. cerevisiae BY4716 growth, OD600, 24 h; higher = more signal, called active from +8 up or from −8 down.
A short description of assay [3]: viability profiling in MM1S myeloma cells – cell-based, resazurin fluorescence, basal, 24 h, PK04 Diversity Set, profiling panel (AID 1174).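 Also: MM1S multiple myeloma cell line.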 As to conditions: higher = more signal, called active from +8 up or from −8 down. (Alamar Blue is a resazurin reagent that responds to reducing activity.)
In assay [4] the target is Dihydroorotate dehydrogenase (quinone), mitochondrial (Plasmodium falciparum (isolate 3D7)) (UniProt Q08210). Description: inhibition of P. falciparum DHODH – biochemical, C-terminal His tag, absorbance 600 nm, primary screen (AID 1175).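 Also: recombinant parasite enzyme with a five histidine tag at its C terminus.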 The following applies: PfDHODH enzyme, DCIP absorbance 600 nm; higher = more signal, called active from +8 up or from −8 down.
Assay [5] in a line: inhibition of PAO1 biofilm formation – strain PAO1, LB-PBS medium, absorbance 600 nm, primary screen (AID 1176). The following applies: P. aeruginosa PAO1 growth/biofilm, A600, 12 h; higher = more signal.
Assay [6] can be described thus: growth modulation of vineyard yeast isolate – strain RM11-1a, OD600, basal, 24 h, primary screen (AID 1177).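 Also: cultures grown under basal conditions with no added stressor.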 The following applies: S. cerevisiae RM11-1a growth, OD600, 24 h; higher = more signal, called active from +8 up or from −8 down.
Assay [7] in a line: growth of efflux-deficient E. coli DRC39 – strain DRC39, OD650, 24 h, E. coli filamentation inducers, primary screen (AID 1178).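 Also: growth measured as culture turbidity by optical density at 650 nm.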 As to conditions: E. coli DRC39 acrAB, higher = more signal, called active from +8 up or from −8 down.
Assay [8] can be described thus: growth of efflux-deficient E. coli DRC39 – strain DRC39, OD650, 48 h, E. coli filamentation inducers, primary screen (AID 1179).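 Also: screen aims at cell division blockers that make cells filament.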 As to conditions: E. coli DRC39 delta-acrAB growth, higher = more signal, called active from +8 up or from −8 down.
A short description of assay [9]: viability profiling in RPMI8226 myeloma cells – cell-based, resazurin fluorescence, basal, 24 h, PK04 Diversity Set, profiling panel (AID 1180).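 Also: RPMI8826 multiple myeloma cell line at 5000 cells per well.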 The following applies: higher = more signal.
Assay [10] has as its target E3 ubiquitin-protein ligase XIAP (Homo sapiens) (UniProt P98170). As to the kind of experiment: small molecules binding XIAP protein – biophysical, small-molecule microarray, fluorescence 635 nm, primary screen (AID 1181).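 Also: score merges 667 nm emission and signal to noise over triplicate slides.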 The following applies: higher = more signal.
For assay [11], the system named is XIP peptide (Xip251-270) binding. As to the kind of experiment: XIP fragment 251-270 binding compounds – biochemical, small-molecule microarray, fluorescence 635/667 nm, 0.1 µg/mL protein, primary screen (AID 1182). As to conditions: fluorescent protein binding, 635 nm, higher = more signal, called active from +8 up or from −8 down.
The next assay concerns XIP peptide (Xip251-270). Description: compounds binding XIP fragment 251-270 – biochemical, small-molecule microarray, fluorescence 635/667 nm, 0.5 µg/mL protein, primary screen (AID 1183). As to conditions: fluorescence 635 nm, higher = more signal.
Assay [12] is described as follows: blood-stage malaria parasite viability loss – strain 3D7, DAPI fluorescence, 100 nL, primary screen (AID 1184).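 Also: parasites grown inside human red blood cells in medium with human serum.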 As to conditions: P. falciparum 3D7 growth, 3 d, higher = more signal.
In assay [13] the target is Homeobox protein Hox-A13 (Mus musculus) (UniProt Q62424). Description: disruptors of Hoxa13 oligonucleotide interaction – biochemical, fluorescence polarization, labeled oligonucleotide, primary screen (AID 1185). As to conditions: Hoxa13:DNA binding, 15 min, higher = more signal, called active from +8 up or from −8 down.
A short description of assay [14]: blockers of DNA damage checkpoint Chk1 activation – imaging, HeLa, hydroxyurea, phospho-Chk1 antibody, percent positive cells, primary screen (AID 1186). The following applies: hydroxyurea-induced phospho-Chk1 immunofluorescence imaging, higher = more signal.
Assay [15] can be described thus: blockers of DNA damage checkpoint Chk1 activation – imaging, HeLa, hydroxyurea, phospho-Chk1 nuclear intensity, primary screen (AID 1187). The following applies: hydroxyurea-induced phospho-Chk1 immunofluorescence imaging, higher = more signal.

E3 ubiquitin-protein ligase XIAP (Homo sapiens), sequence (P98170 whole entry, looked up, the tested form may be a part): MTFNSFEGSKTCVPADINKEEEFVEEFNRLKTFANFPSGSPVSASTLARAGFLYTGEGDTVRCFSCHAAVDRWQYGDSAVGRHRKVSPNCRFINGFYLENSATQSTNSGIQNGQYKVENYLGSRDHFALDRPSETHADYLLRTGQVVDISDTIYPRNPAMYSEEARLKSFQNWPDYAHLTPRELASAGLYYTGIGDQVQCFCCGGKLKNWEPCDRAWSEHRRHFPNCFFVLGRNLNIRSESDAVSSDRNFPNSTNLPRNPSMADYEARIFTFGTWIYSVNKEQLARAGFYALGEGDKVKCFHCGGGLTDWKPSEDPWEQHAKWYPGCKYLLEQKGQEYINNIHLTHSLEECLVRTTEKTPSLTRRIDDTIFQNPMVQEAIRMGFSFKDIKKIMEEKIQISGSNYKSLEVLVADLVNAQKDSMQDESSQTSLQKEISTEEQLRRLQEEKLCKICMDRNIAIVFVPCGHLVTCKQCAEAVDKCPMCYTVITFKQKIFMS
Dihydroorotate dehydrogenase (quinone), mitochondrial (Plasmodium falciparum (isolate 3D7)), sequence (Q08210 whole entry, looked up): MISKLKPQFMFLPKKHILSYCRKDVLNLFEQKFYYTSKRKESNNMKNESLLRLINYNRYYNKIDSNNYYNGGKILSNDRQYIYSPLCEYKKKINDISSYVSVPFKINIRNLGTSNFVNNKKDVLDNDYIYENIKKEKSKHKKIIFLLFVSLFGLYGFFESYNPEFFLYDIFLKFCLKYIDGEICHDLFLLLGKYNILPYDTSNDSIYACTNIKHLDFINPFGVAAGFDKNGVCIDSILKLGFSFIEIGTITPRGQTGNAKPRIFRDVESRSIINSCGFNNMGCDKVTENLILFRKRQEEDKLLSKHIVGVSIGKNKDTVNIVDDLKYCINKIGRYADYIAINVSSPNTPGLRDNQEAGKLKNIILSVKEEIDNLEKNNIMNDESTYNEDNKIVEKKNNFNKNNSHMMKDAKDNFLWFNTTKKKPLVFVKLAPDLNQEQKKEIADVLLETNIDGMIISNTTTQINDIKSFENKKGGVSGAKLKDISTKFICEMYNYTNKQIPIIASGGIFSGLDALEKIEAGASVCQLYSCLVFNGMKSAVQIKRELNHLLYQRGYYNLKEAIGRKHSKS
Homeobox protein Hox-A13 (Mus musculus), sequence (Q62424 whole entry, looked up): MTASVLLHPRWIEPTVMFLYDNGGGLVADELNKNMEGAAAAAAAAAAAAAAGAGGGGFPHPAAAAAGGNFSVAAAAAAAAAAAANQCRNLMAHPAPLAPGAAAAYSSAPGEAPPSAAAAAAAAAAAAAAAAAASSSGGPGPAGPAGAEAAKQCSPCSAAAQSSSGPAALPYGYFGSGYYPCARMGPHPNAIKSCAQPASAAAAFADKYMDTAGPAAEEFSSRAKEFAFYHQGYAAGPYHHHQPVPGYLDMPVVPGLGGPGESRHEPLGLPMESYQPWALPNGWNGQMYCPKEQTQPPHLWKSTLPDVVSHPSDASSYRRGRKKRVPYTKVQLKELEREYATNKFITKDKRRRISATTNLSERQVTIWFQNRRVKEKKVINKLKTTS

Turning to `CC(=O)NCCCC[C@@H]1NC(=O)[C@@H]2C[C@H](C(=O)NCCCCCCN)[C@H](c3cccc(OCCO)c3)N2C1=O`, the z-score in [1] was -0.55; in assay [2], -0.652 (inactive); in [3], -0.152 (inactive); in assay [5], -0.0617 (inactive); in assay [6], -0.158 (inactive); in [7] it was -0.0095 (inactive). Also, the z-score in assay [8] is 0.211 (inactive); in assay [9], -0.257; in assay [12] it was 1.42; in [13] it was -3.35 (inactive); in assay [14] it was 0.391 (inactive); in assay [15], 0.388 (inactive). The composite z-score in assay [4] was 0.23 (inactive); in [10], 0.0896; in [11], 1.15 (inactive); with XIP peptide (Xip251-270), 0.635.
Take `COC(=O)[C@@]1(Cc2ccc(OC)cc2)[C@H]2c3cc(C(=O)N4CCCC4)n(Cc4cc(C)n(C)n4)c3C[C@H]2CN1C(=O)c1ccccc1`: the z-score in [1] is -0.646; in assay [2] it was 1.1 (inactive); in assay [3], -2.09 (inactive); in [5] it was -0.222 (inactive); in [6], 0.472 (inactive); in [7], -0.145 (inactive). The z-score in [8] is 0.342 (inactive); in assay [9], -2.11; in [12], -1.44; in assay [13], -4.85 (inactive); in assay [14], -0.6 (inactive); in assay [15], -0.279 (inactive). Besides, the composite z-score in assay [4] is -0.77 (inactive); in [10], -0.02; in assay [11], 1.26 (inactive); in the assay with XIP peptide (Xip251-270) it was 0.528.
For `COc1cc(NN2C(C(O)c3ccccc3)C=CC3C(=O)N(C)C(=O)C32)cc(OC)c1OC` (centres undefined), the z-score in assay [1] was -2.2; in assay [2], 0.758 (inactive); in [3] it was -1.23 (inactive); in assay [5], 0.574 (inactive); in assay [6], -0.0472 (inactive); in assay [7], -0.466 (inactive). Moreover, the z-score in [8] is -0.882 (inactive); in assay [9], -1.32; in assay [12], -0.312; in [13], -3.23 (inactive); in assay [14], -0.36 (inactive); in [15] it was -0.516 (inactive). Also, the composite z-score was -2.04 (inactive) in [4], 0.0024 in [10], 0.561 (inactive) in assay [11] and 0.346 with XIP peptide (Xip251-270).
Take `CC(C)C[C@@H]1NC(=O)CNC(=O)[C@@]23C(=O)N[C@@H](Cc4ccccc4)C2[C@H](C)[C@@]2(C)O[C@H]2C3/C=C/C/C=C\CNC1=O` (some centres undefined): the z-score in assay [1] is 0.544; in assay [2], 0.205 (inactive); in assay [3], 0.339 (inactive); in [5], 1.31 (inactive); in assay [6] it was 0.0082 (inactive); in [7], 0.387 (inactive). Further, the z-score is 0.394 (inactive) in assay [8]; 0.663 in assay [9]; 0.0276 in assay [12]; -6.42 (inactive) in [13]; -0.284 (inactive) in assay [14]; 0.0034 (inactive) in assay [15]. The composite z-score is 0.084 (inactive) in assay [4], -0.164 in assay [10], 0.408 (inactive) in assay [11] and 0.767 with XIP peptide (Xip251-270).
For the compound `C[C@@H]1ON(c2ccc(I)cc2)[C@H](c2ccc(OC(=O)OC(C)(C)C)cc2)[C@H]1C(=O)N1C(=O)OC[C@H]1Cc1ccccc1`, the z-score in assay [1] is 1.14; in assay [2] it was -1.24 (inactive); in assay [3], 1.6 (inactive); in assay [5], 0.294 (inactive); in [6], 0.61 (inactive); in [7] it was 1.81 (inactive). Further, the z-score in assay [8] is 1.2 (inactive); in [9], 1.87; in assay [12], -2.13; in assay [13], -0.866 (inactive); in [14], -1.08 (inactive); in assay [15], -0.859 (inactive). In addition, the composite z-score was -0.571 (inactive) in assay [4], -0.0448 in assay [10], 0.589 (inactive) in [11] and 0.515 in the assay on XIP peptide (Xip251-270).
For the compound `C=CCC(OC(C)=O)[C@@H]1[C@@H](N(Cc2cccc3ccccc23)C(=O)c2ccc(-c3ccccc3)cc2)c2cc(OCCCO)ccc2N1C(=O)c1ccc(-c2ccccc2)cc1` (some centres undefined), the z-score was -0.132 in [1]; -0.166 (inactive) in assay [2]; 0.116 (inactive) in assay [3]; 0.055 (inactive) in assay [5]; -0.929 (inactive) in assay [6]; -0.277 (inactive) in [7]. For the same compound, the z-score in assay [8] was -0.228 (inactive); in assay [9] it was 0.0263; in assay [12] it was 0.579; in assay [13], -1.17 (inactive); in [14], 0.492 (inactive); in [15], 0.0424 (inactive). The composite z-score in [4] was -0.948 (inactive); in [10], -0.114; in assay [11] it was -0.303 (inactive); with XIP peptide (Xip251-270), -0.811.
Take `C=C(C(=O)CC[C@@H](OC(=O)c1ccccc1-c1ccccc1C(=O)O)c1ccccc1OCCO)C(C)C`: the z-score in [1] was 0.942; in [2], -2.55 (inactive); in assay [3] it was 0.132 (inactive); in assay [5], 0.743 (inactive); in assay [6], -0.639 (inactive); in assay [7] it was 0.475 (inactive). Also, the z-score in assay [8] is 0.13 (inactive); in [9] it was 0.131; in [12], -2.04; in [13], -5.82 (inactive); in assay [14], 0.57 (inactive); in [15], 0.916 (inactive). Besides, the composite z-score in assay [4] is -1.52 (inactive); in [10] it was 0.209; in [11] it was 0.341 (inactive); with XIP peptide (Xip251-270), 0.698.
In the case of `COCCCNC(=O)[C@@]1(c2ccc([N+](=O)[O-])cc2)CC(=O)N(C(C)C)[C@@H]1c1ccc(CO)cc1`, the z-score in assay [1] was 0.145; in [2], -0.569 (inactive); in assay [3], 0.879 (inactive); in assay [5], 0.0561 (inactive); in [6], -0.203 (inactive); in assay [7] it was 0.0472 (inactive). The z-score in assay [8] was -0.0495 (inactive); in assay [9], 1.24; in assay [12], 0.382; in assay [13], -0.803 (inactive); in assay [14], 0.0991 (inactive); in assay [15], 0.621 (inactive). The composite z-score in assay [4] is -0.499 (inactive); in assay [10] it was 0.0223; in assay [11] it was -1.3 (inactive); with XIP peptide (Xip251-270) it was 0.64.
Consider `CC(C)[Si]1(C(C)C)OCc2cc(-c3ccc(-c4ccc(Cl)c(Cl)c4)o3)nc(CCc3ccccc3)c21`, for which the z-score in [1] is 0.822; in [2] it was -3.49 (inactive); in [3], -1.64 (inactive); in assay [5], 0.149 (inactive); in assay [6] it was -0.302 (inactive); in assay [7], 1.46 (inactive). Moreover, the z-score in assay [8] is 0.643 (inactive); in [9] it was -0.0096; in assay [12] it was -0.946; in [13], 0.0584 (inactive); in assay [14] it was -0.691 (inactive); in [15], -0.229 (inactive). Also, the composite z-score is 0.393 (inactive) in assay [4], -0.185 in assay [10], -0.218 (inactive) in assay [11] and -0.355 in the assay with XIP peptide (Xip251-270).
